IL-1B inflam inh: blocks inflammasome-driven IL-1 beta release; THP-1 LPS/ATP IL-1B secretion, AlphaLISA, 16 h; hits give low values; activity change, % at 57.5 µM; 4.7% of 360,000 active; in the data active means activity change below about -50%; inconclusive means mostly about -30% to -49%
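THP-1 cells pretreated 1 hr with compounds (up to 57.5 uM final), then stimulated with LPS (250 ng/mL final) plus ATP (1.25 mM final); secreted IL-1B measured by AlphaLISA after 16 hr, decreased signal indicating inhibition.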
12-LOX inh: blocks human arachidonate 12S-lipoxygenase; P18054; purified 12hLO, xylenol orange hydroperoxide absorbance; Potency, µM (series often up to 108 µM), inactives show at the highest dose activity change, negative = inhibition, most hits filed as inhibitors; 1.1% of 580,000 active; AID 1671190; further: potency means the concentration at half of the fitted maximal effect
Target sequence (P18054 whole entry, looked up): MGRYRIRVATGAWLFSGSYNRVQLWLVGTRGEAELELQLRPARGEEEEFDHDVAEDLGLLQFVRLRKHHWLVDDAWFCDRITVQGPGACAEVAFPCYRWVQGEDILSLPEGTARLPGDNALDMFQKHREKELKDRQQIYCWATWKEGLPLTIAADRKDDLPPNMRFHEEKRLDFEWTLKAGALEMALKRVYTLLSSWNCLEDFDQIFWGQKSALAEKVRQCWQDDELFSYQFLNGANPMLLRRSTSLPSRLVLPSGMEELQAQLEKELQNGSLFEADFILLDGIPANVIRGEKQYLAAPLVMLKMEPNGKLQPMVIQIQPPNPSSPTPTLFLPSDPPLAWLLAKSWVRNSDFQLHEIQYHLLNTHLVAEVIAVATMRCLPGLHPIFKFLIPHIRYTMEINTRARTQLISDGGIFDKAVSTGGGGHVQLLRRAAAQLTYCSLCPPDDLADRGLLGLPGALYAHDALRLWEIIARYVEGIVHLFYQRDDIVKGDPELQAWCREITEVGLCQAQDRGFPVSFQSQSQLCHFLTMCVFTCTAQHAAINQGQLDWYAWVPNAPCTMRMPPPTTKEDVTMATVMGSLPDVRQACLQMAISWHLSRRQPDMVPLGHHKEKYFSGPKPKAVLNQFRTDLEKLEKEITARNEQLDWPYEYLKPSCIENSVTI
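Purified human 12hLO at 150 nM in 25 mM Hepes, 0.01% Triton X-100, pH 7.0, preincubated 15 min at room temperature with compound. Reaction started with 40 uM arachidonic acid, 30 min at room temperature. Hydroperoxide measured by Fe-xylenol orange, 573/405 nm absorbance ratio.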
TDP1 cell CPT: growth inhibition of DT40 Tdp1-/-;hTDP1 cells with camptothecin (screen for TDP1 inhibitors). chicken DT40 Tdp1-/-;hTDP1 cells + 20 nM CPT, ATP luminescence, 48 h. AID 686979. 12% of 420,000 active. Potency, µM (titrated, usually from 46.2 µM), inactives show at the highest dose activity change, negative = growth inhibition, most hits filed as inhibitors; further: potency means the concentration at half of the fitted maximal effect; nearly all actives have a fitted effect of over 55% in size
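Cell growth measured by CellTiter-Glo luminescence after a minimum 48 h, 37 C compound exposure with 20 nM CPT in Tdp1-knockout DT40 cells stably expressing hTDP1, seeded 400/well; qHTS titration format.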
TDP1 cell noCPT: qHTS for Inhibitors of human tyrosyl-DNA phosphodiesterase 1 (TDP1): qHTS in cells in absence of CPT; DT40 Tdp1-/- hTDP1 cells, no CPT, ATP luminescence, 48 h; Potency, µM (titrated, usually from 46.2 µM), inactives show top-dose activity change, negative = growth inhibition, most hits filed as inhibitors; 15% of 420,000 active; AID 686978, 2013; further: potency means the concentration at half of the fitted maximal effect; nearly all actives have a fitted effect of over 55% in size
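Chicken DT40 Tdp1-/- cells stably complemented with human TDP1 were seeded at 400 cells/well with DMSO in place of 20 nM camptothecin. After compound pinning, cells grew at least 48 hr at 37 °C; viability read by CellTiter-Glo luminescence.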
HT1080NT lethal: kills 2HG-producing HT-1080-NT fibrosarcoma cells; Potency, µM (titrated, usually from 46.1 µM), for inactives: at the top dose activity, negative = less viability, usual class: cytotoxic; 1.6% of 360,000 active; AID 686970; HT-1080-NT fibrosarcoma viability, CellTiter-Glo ATP luminescence, 48 h;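 further: NT is the 2HG producing partner of a matched IDH1 knockdown line; potency means the concentration at half of the fitted maximal effect; 0% = DMSO-treated cells and -100% = media-only wells without cells; nearly all actives have a fitted effect of over 55% in size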
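Viability by CellTiter-Glo luminescence after 48 h compound exposure at 37C of HT-1080-NT cells (750/well, RPMI, 5% FBS). % activity scaled between DMSO wells and medium-only wells, then curve-fitted and categorized by curve class.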
HT1080 IDH1KD tx: HT-1080 IDH1 knockdown cell toxicity (counter line); HT-1080 IDH1 knockdown viability, ATP luminescence, 48 h; Potency, µM (titrated, usually from 46.1 µM), for inactives: top-dose activity, negative = toxicity, most hits filed as cytotoxic; 2% of 360,000 active;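 further: potency means the concentration at half of the fitted maximal effect; 0% = DMSO wells and -100% = cell-free medium wells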
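HT-1080-IDH1KD cells (IDH1 knocked down), 750/well in RPMI with 5% FBS, treated with compound 48 h at 37 degrees C. Viability by CellTiter-Glo luminescence, normalised to DMSO and no-cell wells; concentration-response curves classed.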
Active calls of the source: *; ? = inconclusive; nt = not tested or not shown; [ ] = remark or other dose. This is one part of a sample in which hits are shown more often than they occur. Unless noted, the call rests on the fitted dose curve; in most records, active means well fitted curve in the direction sought with a large enough effect; inconclusive means small, poorly fitted or top-dose-only effect, or another doubt; inactive means no such curve, though single readings can be large; an effect the other way counts as inactive or inconclusive. Unless noted, on the % scale 0 is the no-effect control and ±100 the full control effect.

SMILES | IL-1B inflam inh | 12-LOX inh | TDP1 cell CPT | TDP1 cell noCPT | HT1080NT lethal | HT1080 IDH1KD tx
Cc1cccc(/C=N/NC(=O)C2CC2)c1 | nt | 15% | nt | nt | nt | nt
COc1cccc(/C=N/n2c(-c3n[nH]c4c3CCC4)n[nH]c2=S)c1O | 4 | 40µM* | -4% | ? | -1% | 4%
COc1ccc2cc(C(=O)C3CCCN(Cc4cnc(N5CCOCC5)s4)C3)ccc2c1 (configuration not stated) | ? | -22% | ? | 18µM* | -3% | -16%
CS(=O)(=O)N1C[C@H]2CCN(C(=O)c3cc(F)ccc3F)C[C@H]21 | nt | 25% | nt | nt | nt | nt
CC(C)(C)c1ccc(OCCCC(=O)NNC(=O)c2ccccc2O)cc1 | 55 | ? | ? | 18µM* | ? | ?
Cc1nnc2sc(-c3ccc(CNC(=O)C(C)(C)Oc4ccc(Br)cc4)cc3)nn12 | nt | 8% | nt | nt | nt | nt
CC(=O)c1cn(CC(=O)N2CCOCC2)c2ccccc12 | nt | 6% | nt | nt | nt | nt
CC(C)(CNC(=O)NCC1CC=CCC1)C(N)=O (configuration not stated) | nt | -13% | nt | nt | nt | nt
O=C(C1CCC(CNS(=O)(=O)c2ccccc2)CC1)N1CCCCC1 (configuration not stated) | 32 | 0% | 0% | -16% | -5% | -4%
CC(=O)NS(=O)(=O)c1ccc(NC(=S)Nc2ccccc2)cc1 | 3 | 15% | -2% | -18% | 1% | -1%
COc1ccc(CC(=O)NCC(=O)N=Nc2c(O)[nH]c3ccccc23)cc1 | 31 | 1% | 10% | 28% | -1% | 15%
O=C(CSc1nc(Nc2ccc(F)cc2)c2ccccc2n1)c1ccc(F)cc1 | nt | -11% | ? | ? | nt | nt
CCCOc1ccccc1C1CC(=O)Nc2cc3c(cc21)OCCO3 (configuration not stated) | 14 | nt | 0.73µM* | 0.65µM* | 1.3µM* | 1.5µM*
Cc1ccc(-c2nnc(SCC(=O)N/N=C/c3ccc(C)s3)n2-c2ccccc2)cc1 | -23 | 7% | ? | 18µM* | ? | ?
Cc1sc2ncnc(N3CCN(C(=O)c4ccco4)CC3)c2c1C | -23 | 5% | -19% | 21µM* | -26% | -27%
CN=c1scc(C)n1/N=C/c1ccc(O)cc1 | -13 | 0% | ? | 23µM* | -2% | -11%
CCOc1ccc(S(=O)(=O)Nc2cccnc2)cc1 | 0 | -23% | -16% | -27% | -1% | -8%
Cc1cc(C(F)F)n2ncc(C(=O)NCCc3ccc(Cl)cc3)c2n1 | -8 | -17% | ? | ? | -3% | -10%
O=C1C=C(Nc2ccccc2C(=O)O)c2ccccc2C1=O | 47 | ? | ? | ? | ? | 18µM*
Cc1cc2c(Nc3ccccc3)ncnc2s1 | -24 | ? | -25% | ? | -3% | 12%
CCCc1nc(SC)ncc1C(=O)N1CCN(c2ccc(Cl)cc2)CC1 | nt | -18% | ? | 23µM* | nt | nt
O=C(NNC1=C(C(=O)C(F)(F)F)CCC1)c1ccc(Br)cc1 | 37 | -14% | ? | 16µM* | ? | 10µM*
CCS(=O)(=O)c1ccc2oc(Nc3ccc(C(C)C)cc3)nc2c1 | -7 | 7.1µM* | 16µM* | 23µM* | -11% | -10%
CC(C)Cn1c(=O)c2ccccc2n2c(CCC(=O)N3CCN(c4ccccc4F)CC3)nnc12 | nt | -24% | 23µM* | 23µM* | nt | nt
Cc1cc(N2CCN(c3ccc(C(F)(F)F)cc3[N+](=O)[O-])CC2)c2ccccc2n1 | -28 | -23% | ? | 21µM* | ? | ?
